Inconclusive results are not listed. Calls of active or inactive are those of the source. Unless noted, the call rests on the fitted dose curve; in most records, active means well fitted curve in the direction sought with a large enough effect in the repeat runs; inconclusive means weak or mixed curves; inactive means no such curve, though single readings can be large; an effect the other way counts as inactive or inconclusive.
Tests used:
[1] = qHTS assay to identify small molecule antagonists of the estrogen receptor beta (ER-beta) signaling pathway - cell viability counter screen (AID 1259382);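 further: HEK293T cells carrying ER-beta-UAS-bla reporter stimulated with estradiol; series mostly up to about 92 µM; nearly all actives have a fitted effect of over 55% in size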
Outline: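 ER-beta-UAS-bla HEK293T cells in 2% charcoal-stripped FBS medium, treated with compound plus 1 nM 17-beta-estradiol for 16 h at 37C. Viability read by CellTiter-Glo luminescence after 30 min at room temperature in the same wells.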

[2] = biological target: Estrogen receptor (Homo sapiens) (UniProt P03372); assay: qHTS assay to identify small molecule agonists of the estrogen receptor alpha (ER-alpha) signaling pathway in the presence of an antagonist (AID 1259383; calls by dose curve; further: top concentration of the series differs between compounds; nearly all actives have a fitted effect of over 15% in size)
Outline: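 VM7Luc4E2 cells express endogenous full-length ER-alpha with an ERE-luciferase reporter and were hormone-deprived for 5 days. Compounds at 15 concentrations were added with 10.0nM ICI-182,780 for 22hr at 37C. Luminescence was read with ONE-Glo.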

[3] = qHTS assay to identify small molecule agonists of the estrogen receptor alpha (ER-alpha) signaling pathway in the presence of an antagonist - cell viability counter screen (AID 1259386);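 further: series mostly up to about 92 µM; cells exposed to compounds for 22 h at 37 °C before the viability read; nearly all actives have a fitted effect of over 30% in size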
Outline: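 Cell viability in VM7Luc4E2 cells (endogenous full-length ER-alpha) measured by CellTiter-Fluor fluorescence in the same wells as the luciferase screen. Cells pre-cultured 5 days in charcoal-stripped serum, then treated 22 h with compounds at 15 concentrations plus 10.0nM ICI-182,780.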

[4] = biological target: Progesterone receptor (Homo sapiens) (UniProt P06401); assay: qHTS assay to identify small molecule agonists of the progesterone receptor (PR) signaling pathway (AID 1346784; calls by dose curve; further: nearly all actives have a fitted effect of over 30% in size)
Outline: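 PR-UAS-bla HEK 293T cells (beta-lactamase reporter under UAS) in 2% charcoal-stripped FBS, dosed with 23 nL compound after 6 hr, incubated 16hr at 37C. LiveBLAzer B/G FRET substrate added, fluorescence read after 2 hours.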

[5] = biological target: Progesterone receptor (Homo sapiens) (UniProt P06401); assay: qHTS assay to identify small molecule antagonists of the progesterone receptor (PR) signaling pathway (AID 1346795; active means well fitted inhibition curve with a large enough effect in the signal ratio in the repeat runs, not every such curve was filed as active; the % refers to the signal ratio)
Outline: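 PR-UAS-bla HEK293T cells with beta-lactamase reporter under UAS control, in 2% charcoal-stripped FBS, treated with compounds plus 1 nM promegestone (R5020, final) for 16 hr at 37C. Read-out: FRET beta-lactamase substrate fluorescence after 2 hr at room temperature.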

[6] = qHTS assay to identify small molecule antagonists of the progesterone receptor (PR) signaling pathway - cell viability counter screen (AID 1346798); further: series mostly up to about 92 µM; nearly all actives have a fitted effect of over 50% in size
Outline: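 PR-UAS-bla HEK293T cells, 3,000/well in 2% charcoal-stripped FBS medium, dosed with compounds plus R5020 agonist and incubated 16 h at 37C. Viability then measured in the same wells by CellTiter-Glo luminescence after 30 min at RT.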

[7] = qHTS assay to identify small molecule agonists of the progesterone receptor (PR) signaling pathway - cell viability counter screen (AID 1346799; calls by dose curve; further: nearly all actives have a fitted effect of over 45% in size)
Outline: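 Counter screen in the PR-UAS-bla HEK293T wells (2% charcoal-stripped FBS, 16 h compound exposure at 37 C) after the bla read. CellTiter-Glo added, 30 min at room temperature, luminescence read as cell viability.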

[8] = qHTS assay to identify small molecule antagonists of the TGF-beta/Smad signaling pathway - cell viability counter screen (AID 1346824); further: nearly all actives have a fitted effect of over 50% in size
Outline: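 SBE-bla HEK 293T cells, incubated overnight, then compound plus 0.25 ng/mL TGF-beta1 (stock added) for 5 hr at 37 C. Viability was read in the same wells by CellTiter-Glo luminescence after 30 min at room temperature.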

[9] = qHTS assay to identify small molecule agonists of the TGF-beta/Smad signaling pathway - cell viability counter screen (AID 1346829); further: top concentration of the series differs between compounds; nearly all actives have a fitted effect of over 45% in size
Outline: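 Cytotoxicity counter screen: CellTiter-Glo luminescence (30 min, room temperature) measured in the SBE-bla HEK 293T reporter wells after 5 hr compound treatment at 37 C and the 2 hr substrate step.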

[10] = qHTS assay to identify small molecule agonists of the TGF-beta/Smad signaling pathway (AID 1346859; active means well fitted activation curve with a large enough effect in the signal ratio in the repeat runs, not every such curve was filed as active; the % refers to the signal ratio; further: series mostly up to about 77 µM)
Outline: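 SBE-bla HEK293T cells plated overnight, then compound exposure for 5 h at 37 C. Beta-lactamase reporter read with LiveBLAzer B/G FRET substrate after 2 h at room temperature, fluorescence at 405 nm excitation, 460/530 nm emission.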

[11] = biological target: Thyrotropin-releasing hormone receptor (Homo sapiens) (UniProt P34981); assay: qHTS assay to identify small molecule antagonists of the thyrotropin-releasing hormone receptor (TRHR) signaling pathway (AID 1346877; active means well fitted inhibition curve with a large enough effect in the repeat runs, not every such curve was filed as active; further: series mostly up to about 51 µM)
Outline: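 TRHR-expressing HEK293 cells loaded with calcium dye for 2 h at 37 C; compounds pre-incubated 5 min at room temperature before TRH challenge at 1 nM final. Intracellular calcium fluorescence read kinetically for 3 min; 15 concentrations in triplicate.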

[12] = biological target: Thyrotropin-releasing hormone receptor (Homo sapiens) (UniProt P34981); assay: qHTS assay to identify small molecule agonists of the thyrotropin-releasing hormone receptor (TRHR) signaling pathway (AID 1346891; calls by dose curve; further: series mostly up to about 58 µM)
Outline: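 HEK293 cells expressing TRHR plated 18 h at 37 C/5% CO2, calcium dye-loaded 2 h at 37 C, then compound added (agonist mode); kinetic calcium fluorescence read 3 min at 1 s intervals; 15 concentrations in triplicate.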

[13] = Human pregnane X receptor (PXR) small molecule agonists, qHTS cell viability counter screen (AID 1346977); further: nearly all actives have a fitted effect of over 50% in size
Outline: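 PXR-Luc HepG2 cells (2,000/well, 5% charcoal-stripped FBS) preincubated 5 hr, then exposed to compounds 24 hr at 37 C. Viability read in the same wells by CellTiter-Fluor fluorescence, reagent added at 23 hr, 1 hr incubation.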

[14] = Caspase-3/7 induction in HepG2 cells by small molecules, qHTS assay (AID 1346978); further: nearly all actives have a fitted effect of over 15% in size
Outline: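 Wild-type HepG2 cells, 2,000/well, settled 5 hr at 37 C and 5% CO2, then compound-treated for 17 hr; caspase-3/7 activity read by luminescent Caspase-Glo 3/7 after 30 min at room temperature.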

[15] = Caspase-3/7 induction in CHO-K1 cells by small molecules, qHTS cell viability counter screen (AID 1346979); further: nearly all actives have a fitted effect of over 35% in size
Outline: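 Wild-type CHO-K1 cells (1,500/well) treated with compound after 5 h plating; after 16 h at 37C, viability read as CellTiter-Fluor fluorescence following 1 h reagent incubation, in the same wells as the caspase read.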

[16] = Caspase-3/7 induction in CHO-K1 cells by small molecules, qHTS assay (AID 1346980); further: nearly all actives have a fitted effect of over 15% in size
Outline: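 Wild-type CHO-K1 cells exposed to compounds for 17hr at 37 C, 5% CO2. Caspase-3/7 activity then measured by Caspase-Glo 3/7 luminescence after 30min at room temperature.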

[17] = Caspase-3/7 induction in HepG2 cells by small molecules, qHTS cell viability counter screen (AID 1346981); further: series mostly up to about 92 µM; nearly all actives have a fitted effect of over 30% in size
Outline: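 Wild-type HepG2 cells, 2,000/well, settled 5 hr at 37 C, 5% CO2 before compound addition. Viability read by CellTiter-Fluor fluorescence, reagent added after 16 hr compound exposure, then 1 hr at 37C, in the same wells as the caspase read.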

[18] = biological target: Nuclear receptor subfamily 1 group I member 2 (Homo sapiens) (UniProt O75469); assay: Human pregnane X receptor (PXR) small molecule agonists, qHTS assay (AID 1346982); further: nearly all actives have a fitted effect of over 35% in size
Outline: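 PXR-Luc HepG2 reporter cells (CYP3A4-driven luciferase) in 5% charcoal-stripped FBS medium, plated 5 h before compound addition, then treated 24 h at 37C. Luciferase read by ONE-Glo luminescence after 30 min at room temperature.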

[19] = biological target: Thyrotropin receptor (Homo sapiens) (UniProt P16473); assay: qHTS assay to identify small molecule antagonists of the thyroid stimulating hormone receptor (TSHR) signaling pathway (AID 1259385; calls by dose curve; further: nearly all actives have a fitted effect of over 20% in size)
Outline: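 TSHR-HEK293 cells (800/well) plated 18 h, then compounds with Ro20-1724 and TSH at 1.5 ng/mL final, 30 min at room temperature. cAMP quantified by HTRF (cAMP-d2/anti-cAMP-cryptate, 1 h); 15 concentrations in triplicate.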

Measured: Potency

Chain of Thyrotropin receptor (Homo sapiens) (P16473 whole entry, looked up): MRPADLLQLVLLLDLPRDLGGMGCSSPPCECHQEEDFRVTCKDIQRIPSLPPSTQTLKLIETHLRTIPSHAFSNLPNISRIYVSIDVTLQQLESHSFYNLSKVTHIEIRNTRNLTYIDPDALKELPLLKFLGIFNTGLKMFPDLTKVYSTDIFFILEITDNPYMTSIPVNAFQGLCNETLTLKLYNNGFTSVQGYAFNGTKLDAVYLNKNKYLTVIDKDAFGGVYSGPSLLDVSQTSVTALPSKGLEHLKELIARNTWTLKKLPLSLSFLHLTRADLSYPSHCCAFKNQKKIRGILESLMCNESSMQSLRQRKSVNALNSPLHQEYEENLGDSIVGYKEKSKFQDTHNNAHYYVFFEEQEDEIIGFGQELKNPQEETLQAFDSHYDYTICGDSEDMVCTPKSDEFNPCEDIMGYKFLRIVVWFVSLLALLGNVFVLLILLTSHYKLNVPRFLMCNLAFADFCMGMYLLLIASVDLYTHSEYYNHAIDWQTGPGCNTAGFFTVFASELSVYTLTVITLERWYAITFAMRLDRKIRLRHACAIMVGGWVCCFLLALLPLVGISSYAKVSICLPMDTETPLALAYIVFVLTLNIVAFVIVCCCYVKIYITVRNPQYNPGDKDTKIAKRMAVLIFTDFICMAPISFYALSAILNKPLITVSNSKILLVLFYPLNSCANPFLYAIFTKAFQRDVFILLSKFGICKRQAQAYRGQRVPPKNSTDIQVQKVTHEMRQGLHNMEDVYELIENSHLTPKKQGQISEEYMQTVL
Chain of Thyrotropin-releasing hormone receptor (Homo sapiens) (P34981 whole entry, looked up): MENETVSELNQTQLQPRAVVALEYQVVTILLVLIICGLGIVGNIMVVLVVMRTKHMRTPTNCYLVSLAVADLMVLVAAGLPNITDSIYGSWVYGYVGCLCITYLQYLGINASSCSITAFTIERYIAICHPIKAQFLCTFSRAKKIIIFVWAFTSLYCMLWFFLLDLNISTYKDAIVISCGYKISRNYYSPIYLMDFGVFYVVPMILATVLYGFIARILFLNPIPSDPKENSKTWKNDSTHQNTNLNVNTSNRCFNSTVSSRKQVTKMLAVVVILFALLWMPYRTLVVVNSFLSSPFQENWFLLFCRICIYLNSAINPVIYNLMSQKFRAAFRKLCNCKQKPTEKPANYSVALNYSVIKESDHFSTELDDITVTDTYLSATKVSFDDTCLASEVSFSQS
Chain of Progesterone receptor (Homo sapiens) (P06401 whole entry, looked up): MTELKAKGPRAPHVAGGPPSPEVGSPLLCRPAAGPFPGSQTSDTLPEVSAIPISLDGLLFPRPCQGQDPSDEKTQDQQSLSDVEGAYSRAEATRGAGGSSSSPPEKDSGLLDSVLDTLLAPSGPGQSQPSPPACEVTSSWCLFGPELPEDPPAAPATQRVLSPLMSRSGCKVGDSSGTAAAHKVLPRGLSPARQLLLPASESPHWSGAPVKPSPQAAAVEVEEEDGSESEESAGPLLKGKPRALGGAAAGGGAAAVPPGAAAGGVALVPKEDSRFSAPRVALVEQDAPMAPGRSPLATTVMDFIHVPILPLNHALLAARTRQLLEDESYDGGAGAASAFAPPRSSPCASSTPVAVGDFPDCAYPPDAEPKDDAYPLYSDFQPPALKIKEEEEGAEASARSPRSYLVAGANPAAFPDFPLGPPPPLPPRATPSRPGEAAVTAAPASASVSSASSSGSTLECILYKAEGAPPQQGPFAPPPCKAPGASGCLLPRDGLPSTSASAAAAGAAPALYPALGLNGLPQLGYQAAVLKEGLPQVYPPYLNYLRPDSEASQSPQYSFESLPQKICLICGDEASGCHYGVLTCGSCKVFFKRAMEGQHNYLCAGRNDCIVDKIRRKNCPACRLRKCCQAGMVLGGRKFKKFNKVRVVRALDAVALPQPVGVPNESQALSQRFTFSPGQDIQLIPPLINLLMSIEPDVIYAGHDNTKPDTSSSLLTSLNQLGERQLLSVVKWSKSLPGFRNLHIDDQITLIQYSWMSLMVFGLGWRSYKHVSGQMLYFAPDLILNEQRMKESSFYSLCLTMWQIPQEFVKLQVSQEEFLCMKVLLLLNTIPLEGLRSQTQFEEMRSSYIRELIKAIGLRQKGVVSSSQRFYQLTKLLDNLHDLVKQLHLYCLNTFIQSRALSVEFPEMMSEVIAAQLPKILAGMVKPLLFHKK
Chain of Estrogen receptor (Homo sapiens) (P03372 whole entry, looked up): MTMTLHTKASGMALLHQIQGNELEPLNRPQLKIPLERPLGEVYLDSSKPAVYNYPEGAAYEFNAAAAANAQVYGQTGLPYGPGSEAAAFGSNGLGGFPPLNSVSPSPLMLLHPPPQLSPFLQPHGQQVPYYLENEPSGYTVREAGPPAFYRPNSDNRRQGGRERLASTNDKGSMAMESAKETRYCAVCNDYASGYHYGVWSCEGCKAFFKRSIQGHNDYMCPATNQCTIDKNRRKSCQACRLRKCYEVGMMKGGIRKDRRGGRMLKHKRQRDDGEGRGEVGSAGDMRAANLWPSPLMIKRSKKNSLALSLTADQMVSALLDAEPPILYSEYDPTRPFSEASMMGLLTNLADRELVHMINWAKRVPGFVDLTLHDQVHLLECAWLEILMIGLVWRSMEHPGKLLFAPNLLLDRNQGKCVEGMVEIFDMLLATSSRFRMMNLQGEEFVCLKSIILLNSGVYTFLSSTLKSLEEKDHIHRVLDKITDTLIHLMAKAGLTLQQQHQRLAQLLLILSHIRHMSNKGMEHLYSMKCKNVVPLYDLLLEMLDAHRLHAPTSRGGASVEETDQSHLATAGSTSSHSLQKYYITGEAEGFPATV
Chain of Nuclear receptor subfamily 1 group I member 2 (Homo sapiens) (O75469 whole entry, looked up): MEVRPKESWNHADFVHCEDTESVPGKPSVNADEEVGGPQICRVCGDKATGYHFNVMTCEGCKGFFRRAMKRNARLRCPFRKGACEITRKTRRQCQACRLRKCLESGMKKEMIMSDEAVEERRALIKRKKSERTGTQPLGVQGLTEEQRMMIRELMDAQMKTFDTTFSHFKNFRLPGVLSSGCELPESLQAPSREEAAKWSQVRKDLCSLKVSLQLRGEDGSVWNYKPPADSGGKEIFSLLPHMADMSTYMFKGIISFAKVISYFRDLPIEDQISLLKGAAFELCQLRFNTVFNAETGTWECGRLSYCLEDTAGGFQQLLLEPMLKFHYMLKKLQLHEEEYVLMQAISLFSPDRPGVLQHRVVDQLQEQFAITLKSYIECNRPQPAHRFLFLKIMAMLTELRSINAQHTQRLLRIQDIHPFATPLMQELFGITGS

C=CCCCCCCCCOC(C)=O
inactive: [1] | [2] | [3] | [4] | [5] | [6] | [7] | [8] | [9] | [10] | [11] | [12] | [13] | [14] | [15] | [16] | [17] | [18]

CCCCCCCC(=O)N(C)C
inactive: [1] | [2] | [3] | [4] | [5] | [6] | [8] | [9] | [10] | [11] | [12] | [13] | [14] | [15] | [16] | [17]

CCCC(=O)C(CC)Sc1ccoc1C (centres undefined)
inactive: [1] | [2] | [19] | [4] | [5] | [6] | [7] | [8] | [9] | [10] | [11] | [12] | [13] | [14] | [15] | [16] | [18]

CC(C)c1cc(C(C)C)cc(C(C)C)c1
inactive: [1] | [2] | [3] | [4] | [5] | [8] | [9] | [10] | [11] | [12] | [13] | [14] | [16] | [17] | [18]

O=S(=O)(O)CC(O)CCl (centres undefined)
inactive: [1] | [2] | [3] | [4] | [5] | [6] | [7] | [8] | [9] | [10] | [11] | [12] | [13] | [14] | [15] | [16] | [17]

CCCCN(CCCC)CCCCCCN(CCCC)CCCC
inactive: [1] | [2] | [19] | [3] | [4] | [5] | [6] | [7] | [8] | [9] | [10] | [11] | [12] | [13] | [14] | [15] | [16] | [17] | [18]

CC(=O)Oc1ccc(C(C)=O)cc1
inactive: [1] | [2] | [19] | [3] | [4] | [5] | [7] | [8] | [9] | [10] | [11] | [12] | [13] | [14] | [15] | [16] | [17]
